Hit rate of the full screen: of about 5,500 compounds, about 2,000 (36%) were called active. Another 18% or so got no clear call; they are omitted. No stated cut-off is given here; in the data, active means normalized growth mostly below about 0.91 (no sharp cut-off); inconclusive means no clear call, values can overlap the other calls; inactive means mostly above about 0.92. Some of the results follow.
Assay: chemical genetic growth profiling, strain panel (AID 1159580);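 further: tested at 20 µM; growth read once vehicle control cultures reached saturation at 30 °C; 1 = growth at the plate median or of vehicle wells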
Conditions: S. cerevisiae deletion strains, growth OD
[1] = locus YDL101C, strain DUN1, stronger effect = lower value
[2] = locus YHR030C, strain SLT2, stronger effect = lower value
[3] = locus YAL013W, strain DEP1, stronger effect = lower value
[4] = locus YDR150W, strain NUM1, stronger effect = lower value
[5] = locus YGR078C, strain PAC10, stronger effect = lower value
[6] = locus YJR075W, strain HOC1, stronger effect = lower value
[7] = locus YMR263W, strain SAP30, stronger effect = lower value
[8] = locus YMR307W, strain GAS1, stronger effect = lower value
[9] = locus YNL128W, strain TEP1, stronger effect = lower value
[10] = locus YNL153C, strain GIM3, stronger effect = lower value
[11] = locus YPL055C, strain LGE1, stronger effect = lower value
[12] = locus YPL241C, strain CIN2, stronger effect = lower value
[13] = locus YAL040C, strain CLN3, stronger effect = lower value
[14] = locus YER002W, strain NOP16, stronger effect = lower value
[15] = locus YNL175C, strain NOP13, stronger effect = lower value
[16] = locus YNL197C, strain WHI3, stronger effect = lower value
[17] = locus YNL224C, strain SQS1, stronger effect = lower value
[18] = locus YOR083W, strain WHI5 (second series), stronger effect = lower value
[19] = locus YCL061C, strain MRC1 (second series), stronger effect = lower value
[20] = locus YDR363W, strain ESC2, stronger effect = lower value
[21] = locus YGR229C, strain SMI1, stronger effect = lower value

Measured: normalized growth

O=C(c1csc(-c2ccc(Cl)cc2)c1)N1CCCCC1
inactive: locus YAR019C, strain CDC15, stronger effect = lower value 0.95 | locus YBL105C, strain PKC1, stronger effect = lower value 0.953 | locus YBR135W, strain CKS1, stronger effect = lower value 0.943 | locus YBR136W, strain MEC1, stronger effect = lower value 0.952 | locus YBR160W, strain CDC28, stronger effect = lower value 0.944 | locus YDL017W, strain CDC7, stronger effect = lower value 0.957 | locus YDL028C, strain MPS1, stronger effect = lower value 0.951 | [1] 0.946 | locus YDL108W, strain KIN28, stronger effect = lower value 0.953 | locus YDL132W, strain cdc53, stronger effect = lower value 0.941 | locus YDL214C, strain PRR2, stronger effect = lower value 0.849 | locus YDR052C, strain DBF4, stronger effect = lower value 0.952 | locus YDR054C, strain cdc34, stronger effect = lower value 0.935 | locus YDR226W, strain ADK1, stronger effect = lower value 0.948 | locus YDR477W, strain SNF1, stronger effect = lower value 0.851 | locus YER123W, strain YCK3, stronger effect = lower value 0.83 | locus YER133W, strain GLC7, stronger effect = lower value 0.857 | locus YFL009W, strain cdc4, stronger effect = lower value 0.942 | locus YFL029C, strain CAK1, stronger effect = lower value 0.944 | locus YFR003C, strain YPI1, stronger effect = lower value 0.96 | locus YFR019W, strain FAB1, stronger effect = lower value 0.882 | locus YFR028C, strain CDC14, stronger effect = lower value 0.948 | locus YGR040W, strain KSS1, stronger effect = lower value 0.844 | locus YGR052W, strain FMP48, stronger effect = lower value 0.918 | locus YGR092W, strain DBF2, stronger effect = lower value 0.834 | locus YHR079C, strain IRE1, stronger effect = lower value 0.785 | locus YHR082C, strain KSP1, stronger effect = lower value 0.831 | locus YHR205W, strain SCH9, stronger effect = lower value 0.801 | locus YIL147C, strain SLN1, stronger effect = lower value 0.948 | locus YJL095W, strain BCK1, stronger effect = lower value 0.714 | locus YJL128C, strain PBS2, stronger effect = lower value 0.878 | locus YJL157C, strain FAR1, stronger effect = lower value 0.838 | locus YJR016C, strain ILV3, stronger effect = lower value 0.954 | locus YJR066W, strain TOR1 (second series), stronger effect = lower value 0.764 | locus YJR066W, strain TOR1, stronger effect = lower value 0.759 | locus YKL048C, strain ELM1, stronger effect = lower value 0.904 | locus YKL067W, strain YNK1, stronger effect = lower value 0.857 | locus YKL101W, strain HSL1, stronger effect = lower value 0.884 | locus YKL193C, strain SDS22, stronger effect = lower value 0.951 | locus YKL203C, strain TOR2, stronger effect = lower value 0.868 | locus YLR133W, strain CKI1, stronger effect = lower value 0.862 | locus YLR403W, strain SFP1, stronger effect = lower value 0.79 | locus YML070W, strain DAK1, stronger effect = lower value 0.847 | locus YMR001C, strain CDC5, stronger effect = lower value 0.94 | locus YMR205C, strain PFK2 (second series), stronger effect = lower value 0.866 | locus YMR277W, strain FCP1, stronger effect = lower value 0.944 | locus YNL006W, strain LST8, stronger effect = lower value 0.953 | locus YNL020C, strain ARK1, stronger effect = lower value 0.84 | locus YNL161W, strain CBK1, stronger effect = lower value 0.953 | locus YNL183C, strain NPR1, stronger effect = lower value 0.801 | locus YNL207W, strain RIO2, stronger effect = lower value 0.928 | locus YNL222W, strain SSU72, stronger effect = lower value 0.958 | locus YNL307C, strain MCK1 (second series), stronger effect = lower value 0.845 | locus YOL078W, strain AVO1, stronger effect = lower value 0.948 | locus YOL136C, strain PFK27, stronger effect = lower value 0.823 | locus YOR061W, strain CKA2, stronger effect = lower value 0.803 | locus YOR119C, strain RIO1, stronger effect = lower value 0.903 | locus YOR231W, strain MKK1, stronger effect = lower value 0.797 | locus YOR329C, strain SCD5, stronger effect = lower value 0.954 | locus YPL031C, strain PHO85, stronger effect = lower value 0.815 | locus YPL153C, strain RAD53, stronger effect = lower value 0.831 | locus YPL204W, strain HRR25, stronger effect = lower value 0.812 | locus YPL209C, strain IPL1, stronger effect = lower value 0.956 | locus YPR025C, strain CCL1, stronger effect = lower value 0.944 | locus YPR106W, strain ISR1, stronger effect = lower value 0.95 | locus YPR111W, strain DBF20, stronger effect = lower value 0.935 | strain NNK1, stronger effect = lower value 0.93 | strain TSCII, stronger effect = lower value 0.942
active: [2] 0.588 | locus YLR113W, strain HOG1, stronger effect = lower value 0.711 | locus YPL256C, strain CLN2, stronger effect = lower value 0.766

O=C(c1c(F)cccc1F)N1CCN(C(=O)c2c(F)cccc2F)CC1
inactive: [3] 1.01 | locus YBR229C, strain ROT2, stronger effect = lower value 0.987 | [1] 1 | locus YDL134C, strain PPH21, stronger effect = lower value 0.973 | [4] 1.02 | locus YEL061C, strain CIN8, stronger effect = lower value 0.945 | [5] 1.02 | [2] 1.11 | locus YHR087W, strain rtc3, stronger effect = lower value 0.98 | locus YJL187C, strain SWE1, stronger effect = lower value 1 | locus YJR043C, strain POL32, stronger effect = lower value 1.02 | [6] 0.988 | locus YKL190W, strain CNB1, stronger effect = lower value 0.984 | locus YLR039C, strain RIC1, stronger effect = lower value 1.09 | locus YLR058C, strain SHM2 (second series), stronger effect = lower value 0.985 | locus YLR085C, strain ARP6, stronger effect = lower value 0.951 | locus YLR262C, strain YPT6, stronger effect = lower value 1.06 | locus YML094W, strain GIM5, stronger effect = lower value 0.996 | locus YMR219W, strain ESC1, stronger effect = lower value 1 | [7] 0.99 | [8] 0.964 | [9] 0.978 | [10] 1.02 | locus YNL298W, strain CLA4 (second series), stronger effect = lower value 0.962 | locus YNL322C, strain KRE1, stronger effect = lower value 0.99 | locus YNR030W, strain Alg12, stronger effect = lower value 0.976 | [11] 0.98 | [12] 1.01 | locus YPR135W, strain CTF4, stronger effect = lower value 1.01

NC(CCCCCP(=O)(O)O)C(=O)O (stereo unspecified)
inactive: [13] 0.977 | [4] 0.989 | [14] 0.973 | [15] 1 | [16] 0.992 | [17] 1.01 | [18] 0.983 | [11] 0.999 | [12] 0.98

CCCCCCCCCCCCCCCCCCNC(=O)OCC(COP(=O)([O-])OCC[n+]1ccsc1)OC (stereo unspecified)
inactive: [3] 0.983 | [13] 1 | [19] 1 | [20] 1.03 | [14] 1.01 | [21] 0.936 | [7] 1 | [8] 0.968 | [15] 1.03 | [16] 1.06 | [17] 1.03 | [18] 1.01 | [11] 1.04 | [12] 1.01

CCCCCCCCCCCCCCCCCC(=O)NCC(COP(=O)([O-])OCC[N+](C)(C)C)OCC (stereo unspecified)
active: [13] 0.0918 | [19] 0.0501 | [4] 0.0538 | [20] 0.0807 | [14] 0.0757 | [21] 0.0622 | [6] 0.0689 | [7] 0.0519 | [8] 0.0635 | [9] 0.0936 | [10] 0.0918 | [15] 0.0883 | [16] 0.0927 | [17] 0.0836 | [18] 0.116 | [12] 0.0483

CCCCCCCCCCCCCCCC(=O)NCC(COP(=O)([O-])OCC[N+](C)(C)C)OCC (stereo unspecified)
active: [13] 0.322 | [19] 0.155 | [4] 0.0974 | [20] 0.165 | [14] 0.0938 | [7] 0.619 | [15] 0.0862 | [16] 0.373 | [17] 0.151 | [18] 0.223 | [11] 0.109
inactive: [5] 0.971

Reference: PubChem BioAssay AID1159580 (chemical genetic matrix, 2015)
